# Assay outcomes: PubChem BioAssay, National Center for Advancing Translational Sciences (NCATS)
# ALDH1A1 block: blocks purified human ALDH1A1 activity; P00352; Purified ALDH1A1, NADH fluorescence, propionaldehyde substrate; Potency, µM (top dose mostly 75.3 µM), without a hit: at the top dose activity, negative = inhibition, most hits filed as inhibitors; actives 7.3% (n = 220,000);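 further: potency means the concentration at half of the fitted maximal effect; plate controls were no enzyme wells and a reference inhibitor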
# HPGD inh: inhibitors of human 15-hydroxyprostaglandin dehydrogenase (HPGD). AID 894. actives 4.3% (n = 150,000). Potency, µM, for inactives: at the top dose activity change, negative = inhibition, most hits filed as inhibitors. purified HPGD, NADH fluorescence kinetic, PGE2 substrate; further: potency means the concentration at half of the fitted maximal effect
# Target sequence (P15428 whole entry, looked up): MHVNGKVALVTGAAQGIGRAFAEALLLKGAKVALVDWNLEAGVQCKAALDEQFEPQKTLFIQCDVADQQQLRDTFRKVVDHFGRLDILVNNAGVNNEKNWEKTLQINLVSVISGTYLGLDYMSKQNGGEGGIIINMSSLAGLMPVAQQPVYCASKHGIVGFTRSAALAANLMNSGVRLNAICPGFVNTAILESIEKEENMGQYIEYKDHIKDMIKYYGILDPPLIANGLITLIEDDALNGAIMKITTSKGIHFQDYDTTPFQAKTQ
#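 NADH formation kinetics: reaction with 30 uM PGE2 and 1 mM NAD+ (final), 20 nM enzyme, Tris-HCl pH 8 with Tween 20, after 15 min compound preincubation at room temperature. Fluorescence change, last versus first of five reads.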
# PNC assembly inh: blocks assembly of the perinucleolar compartment; activity change (PNC), negative = inhibition, % at 10 µM; PC3M PTB-GFP, PNC prevalence imaging, 16 h; active compounds read low; actives 3.1% (n = 140,000);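 active means readout at or below -70, meaning at least 70% loss of cells showing the perinucleolar compartment, a nuclear body marking cancer cells; inconclusive means readout between -30 and a set limit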;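 further: plate controls were DMSO wells for no effect and camptothecin positive control wells for full effect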
#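 Compounds are pinned in duplicate onto adhered PC3M cells stably expressing GFP-tagged PTB and incubated 16 h at 37 C. Cells are then fixed, nuclei stained with Hoechst, and PNC-positive cells counted.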
# * marks the source's active call; other numbers are inactive results; ? = inconclusive; / = no result shown; [ ] = remark or other dose. Rows were chosen to be rich in hits. Some 11% of all compounds tested hit in one or more screens of this group. Unless noted, the call rests on the fitted dose curve; in most records, active means well fitted inhibition curve with a large enough effect (not every such curve was filed as active); inconclusive means small, poorly fitted or top-dose-only effect, or another doubt; inactive means no such curve, though single readings can be large or run the other way. Unless noted, on the % scale 0 is the no-effect control and ±100 the full control effect.
SMILES,ALDH1A1 block,HPGD inh,PNC assembly inh
O=C(c1ccc2nc(N3CCCCC3)sc2c1)N1CCN(c2ccccn2)CC1,28.2µM*,?,50.7
COc1ccc(OCC(=O)NCCCN2CCOCC2)cc1,11.1%,-9.5%,13.3
COc1ccc(NC(=O)c2cc([N+](=O)[O-])ccc2O)cc1,4.3%,/,/
CCN1C(=O)CSc2ccc(C(=O)OC)cc21,1.5%,3.9%,51.4
COc1cc(OC)cc(C(=O)Nc2nnc(Cc3ccc(OC)c(OC)c3)s2)c1,3.9%,/,/
CCc1nnc(N2C(=N)SCC2=O)s1,-5.6%,/,/
COC(=O)[C@H](C)NC(=O)NC1CCN(Cc2ccccc2)CC1,2.4%,-2.7%,-9.1
CC1=NN(c2ccccc2)C(=O)C1/C=C1\NC(=S)NC1=O (stereo not drawn),12.6µM*,/,/
CCCn1c(SCC(=O)Nc2sc(C)c(C)c2C#N)nnc1C(C)C,2.82µM*,/,?
CCOC(=O)C1CCN(c2ccc([N+](=O)[O-])cc2)CC1,-10.8%,/,/
CCOC(=O)Cn1c(=O)c2c(nc(Br)n2Cc2ccc(Cl)cc2)n(C)c1=O,5.6%,-7.7%,0.8
O=C(O)Cn1nnnc1SCC(=O)Nc1ccc(OC(F)(F)F)cc1,-0.2%,/,17.9
O=C1OC(Nc2ccc(F)cc2F)c2ccccc21 (stereo not drawn),0.4%,-0.5%,15.5
Nc1nc2ccc(S(=O)(=O)N3CCCCC3)cc2s1,6.31µM*,14.1µM*,-12.6
CC(C)NC(=S)N/N=C/c1ccc(C(C)(C)C)cc1,11.1%,/,/
COc1ccccc1-n1cnnc1SCC(=O)NCc1cccs1,?,-22.0%,-5.9
Clc1ccccc1C(c1ccccc1)(c1ccccc1)n1ccnc1,-4.4%,1.6%,/
O=C(OCC(=O)N1CCN(C(=O)c2ccco2)CC1)c1ccccc1C(=O)c1ccccc1,-5.1%,-1.3%,-20.4
N#Cc1ccc(NC(=O)N2CCC(c3nc4c(nnn4Cc4cccc(Cl)c4)c(=O)[nH]3)CC2)cc1,-10.9%,14.1µM*,-23.8
COc1ccc(NC(=O)Cn2c(=O)n(CC(=O)NCc3ccco3)c(=O)c3ccccc32)cc1,5.4%,-3.9%,-22.2
CC1=C(C(N)=O)C(c2ccccn2)n2nc(SCc3ccccc3Cl)nc2N1 (stereo not drawn),6.4%,-1.8%,29.0
O=C(CN1CCN(c2ccc(O)cc2)CC1)Nc1ccc2c(c1)OCCO2,9.46µM*,/,/
COC(=O)c1cc2c(C)[nH]c(C)c2cc(C(=O)OC)c1=O,6.1%,-6.8%,-17.7
CNC(=S)N/N=C(\C)c1ccc2c(c1)OCCO2,2.82µM*,-10.7%,18.0
CN(C)S(=O)(=O)c1cccc(C(=O)NCC2CCCO2)c1 (stereo not drawn),3.3%,-14.8%,12.3
SMILES,ALDH1A1 block,HPGD inh,PNC assembly inh
CN1Cc2cc(C(=O)c3cc(Cl)cc(CSc4ncccn4)c3O)cnc2NC1=O,28.2µM*,14.1µM*,?
O=C(OCCOc1ccccc1)c1n[nH]c2ccccc12,11.4%,/,/
CCOC(=O)N1CCC(n2c(SCC(=O)Nc3nccs3)nc3ccsc3c2=O)CC1,20.0%,/,?
O=C(/C(=C/O)N=Nc1ccccc1)c1cccs1,10µM*,/,/
CC(C)N=C(NS(=O)(=O)c1ccccc1)C(Cl)(Cl)Cl,-4.4%,?,26.5
O=C(NCCCN1CCOCC1)c1cc(C(=O)C2CCCCC2)c[nH]1,25.1µM*,/,/
CCN(CC)c1nc2c(s1)C(=O)CC(C)(C)C2,12.6µM*,-13.4%,24.0
Cc1nc(N2CCOCC2)c2c(C)c(C(=O)Nc3ccc(F)cc3F)sc2n1,10.6%,/,/
COc1cc(C(=O)Nc2ccc(S(=O)(=O)NC(C)(C)C)cc2)cc(OC)c1OC,7.6%,-3.0%,26.7
O=c1cc(Cl)c(-c2ccccc2)n[nH]1,0.2%,28.2µM*,24.7
Fc1ccc(CSc2ccc3nnc(-c4cccnc4)n3n2)cc1,1.6%,/,/
CCOc1cc(C)c(S(=O)(=O)N2CCCC2)cc1C,1.9%,-11.2%,47.4
C[C@H]1[C@H](C)CC[C@]2(C(=O)O)CC[C@]3(C)C(=CCC4[C@@]5(C)C[C@@H](O)[C@H](O)[C@@](C)(CO)[C@@H]5CC[C@]43C)[C@H]12 (stereo partly drawn),4.0%,-3.8%,/
COC(=O)c1cc(=O)n(Cc2ccc(OC)c(OC)c2)c(=Nc2ccc(F)cc2)s1,-12.4%,-20.3%,-8.9
O=C(NC1CCCC1)C(c1ccc(F)cc1)N(Cc1ccc(Cl)cc1)C(=O)CCl (stereo not drawn),2.4%,-2.5%,-7.6
COC(=O)c1cc(=O)n(Cc2ccco2)c(=Nc2ccc(F)cc2)s1,11.2µM*,/,/
CC(C)CC(=O)CN1C(=O)C2(OCCO2)c2ccccc21,-9.4%,-6.5%,?
